Screening results: PubChem, University of Kansas High Throughput Screening Laboratory
This is a sample that favours compounds with a hit; in the whole collection about 3.5% have one here.
mHTT CaM bind: inhibitors of human mutant huntingtin-calmodulin interaction; P42858; AlphaScreen His-mHTT/GST-CaM binding, luminescence; inhibition, % at 15 µM; 190,000 compounds, 3.6% hits; AID 1671202
Pf apPOL inh: Pf-apPOL DNA polymerase inhibition; Recombinant Pf-apPOL, molecular beacon fluorescence, 1.5 h; inhibition, % at 10 µM; 210,000 compounds, 0.25% hits; AID 1794808
A number is an active result; 0 = inactive; - = no result shown; + = active, no number. No stated cut-off is given here; in the data, active means inhibition above about 50%; inactive means the rest.

SMILES	mHTT CaM bind	Pf apPOL inh
Cc1ccc(N2COc3ccc(Br)cc3C2)cc1	73	0
CCCNc1cc(N2CCCC(CCC(=O)Nc3cc(C)ccc3OC)C2)ncn1 (centres undefined)	0	0
CCOC(=O)c1c(C)csc1NC(=O)C(C#N)=Cc1ccc(O)cc1	-	0
CC(=O)c1cccc(NS(=O)(=O)C2CC2)c1	0	0
O=C(CCC1CCCCC1)NCc1ccc2[nH]c3c(c2c1)CCCC3	98	0
O=C(CSc1nccn(-c2ccc(F)c(Cl)c2)c1=O)Nc1cc(F)ccc1F	0	0
CC(C)(C)C(=O)N1CCc2nc[nH]c2C1	0	0
COc1ccc(Nc2n[nH]nc2C(=O)Nc2cccc(SC)c2)cc1	50	0
COc1ccc(S(=O)(=O)N2CCC(c3noc(-c4cccc(C)c4)n3)CC2)cc1	0	0
COc1ccccc1NCC(O)Cn1ccc2ccccc21 (centres undefined)	0	0
O=[N+]([O-])c1ccc(O)c(C=Nc2cccc(CO)c2)c1	0	0
COc1ccc(-c2nc3cccnc3n2C2CCN(C(=O)NCc3ccc(F)cc3)C2)cc1 (centres undefined)	77	0
CCN(CC)c1ccc(Nc2nc(-c3c(C)nc4sccn34)cs2)cc1	92.8	0
COc1ccc(S(=O)(=O)NCCSCc2ccco2)cc1Br	0	0
COCCn1cc2c3c(cccc31)CN(C(=O)c1cccc(Cl)c1)CC2	65	0
CCOc1ccccc1NC(=O)c1c(NCc2ccncc2)sc2c1CCC2	0	0
CCOCCCNC(=O)c1cnn2c(C)c(Cc3ccc(Cl)cc3)c(C)nc12	65	0
CC1NC2(C(=O)N(C/C=C/c3ccccc3)c3ccccc32)C2C(=O)N(Cc3ccccc3)C(=O)C12 (centres undefined)	52	0
COc1ccc(C(=O)NC2CCN(c3nnc4ccc(Cl)cn34)CC2)cc1	0	0
COC(=O)CNC(=O)N1CC2CCCN2c2ccccc21 (centres undefined)	0	0
Cn1c(=O)c(Cc2ccc(Cl)c([N+](=O)[O-])c2)nc2ccccc21	0	0
Fc1ccc(C2CC(c3ccccc3OC(F)F)n3ncnc3N2)cc1 (centres undefined)	0	0
Oc1ccc(Cl)cc1C1=NNC(c2ccc3c(c2)OCCO3)C1 (centres undefined)	63	0
CCOC(=O)[C@H](N)Cc1ccccc1	-	0
COc1ccc(/C=C/c2nc3ccccc3[nH]2)cc1	0	0
SMILES	mHTT CaM bind	Pf apPOL inh
O=C(Nc1ccc(F)cc1)C1CC(=O)N(CCc2c[nH]c3ccc(Cl)cc23)C1 (centres undefined)	55	0
CCCCOC(=O)C1C2C=CC3(CN(CCCC)C(=O)C13)O2 (centres undefined)	0	0
COc1ccccc1C1N(c2ccc(Cl)c(Cl)c2)C(=O)C2CCCN21 (centres undefined)	100	0
CCN(C)c1cc2c(c3c1ccn3C)C1CCC2C1 (centres undefined)	53	0
CC(=O)NC(c1ccc2c(c1)OCO2)c1cc(Cl)c2cccnc2c1O (centres undefined)	100	0
O=C(Nc1ccccc1F)C1CCN(c2ccccc2-n2cccc2)C1=O (centres undefined)	0	0
Oc1ccc(NCc2cccs2)cc1	64.3	0
COC(=O)c1cc(Nc2ccc3c(c2)OCO3)c2ccccc2n1	0	0
CC(=O)Nc1nc2nccc(-c3ccccc3)n2n1	0	0
CC(C)CNC(=O)c1cc2cn(C3CCCC3)cc2s1	0	0
O=C(O)c1cccc(NC2=CC(=NS(=O)(=O)c3ccc(F)cc3)c3ccccc3C2=O)c1	0	0
O=C(Nc1nnc2ccccn12)c1cccc(F)c1	56	0
NNc1nc(N)c2c(n1)-c1ccccc1CC21CCCCC1	100.3	0
CC1=C(C#N)c2nc(N)c(C#N)c(C)c2/C1=C/c1ccc(O)cc1	64	0
COc1ccc(C(CNC(=O)C(=O)Nc2cccc(SC)c2)N2CCOCC2)cc1 (centres undefined)	0	0
Cc1ccc(Cn2c(=O)cc(C(=O)N3CCC4(CC3)OCCO4)c3ccccc32)cc1	59	0
COc1ccccc1CNC1=NCCNC12CCN(S(=O)(=O)c1ccccc1C)CC2	0	0
Cc1ccc(-c2csc(N)n2)c(C)c1	0	0
Clc1ccc2c(c1)C1C=CCC1C(c1cccc3ccccc13)N2 (centres undefined)	65	-
Cc1ccc(=O)n(Cc2ccc(Cl)c(Cl)c2)n1	-	0
CC1CCc2cc(F)ccc2N1C(=S)NCC1CCCO1 (centres undefined)	0	-
CSc1nnc2c(n1)OC(c1cccc(Br)c1)N(C(C)=O)c1ccccc1-2 (centres undefined)	0	0
CN1CC(C(=O)N2CCc3ccccc32)CC1=O (centres undefined)	0	-
CCc1ccccc1NC(=O)c1cn2c(n1)CCCC2	0	0
O=C(c1ccncc1)N(c1ccc2oc3c(c2c1)CCCC3)S(=O)(=O)c1ccc(F)cc1	58	0
SMILES	mHTT CaM bind	Pf apPOL inh
O=C(Cc1cccc(C(F)(F)F)c1)N1CCc2nc[nH]c2C1	0	0
O=C(NCc1ccccn1)c1ccc2c(c1)NC(=O)C(N1CCCC1)S2 (centres undefined)	58	0
COc1ccc(Cl)cc1C(=O)N1CC2CN(S(=O)(=O)c3ccccc3)CC(C1)O2	0	0
O=C(NCCc1ccccc1)N1CCCN(c2ncccc2-c2nc(C3CC3)no2)CC1	0	0
COc1ccc(C2C=C(c3ccc(Br)cc3)Nc3nc(CCCO)nn32)c(OC)c1 (centres undefined)	0	0
CC1CC(=O)N(Cc2ccc(Cl)cc2)C(=O)C1	-	0
COc1ccc(/C=C2/C(=O)N(c3ccccc3)N=C2C)cc1Br	0	0
CC1CCCCN1C(=O)C1CCN(c2ncnc3c2nc2n3CCCCC2)CC1 (centres undefined)	0	0
CCc1cc2c(=O)c(-c3ccccc3Cl)coc2cc1OC	0	0
COc1ccccc1CN1CCc2nc(Nc3ccc4c(c3)OCO4)ncc2C1	51	0
COc1ccccc1NC(=O)N1CCc2[nH]cnc2C1c1ccccn1 (centres undefined)	0	0
Cc1ccc(-c2ncc(C(=O)Nc3ccccc3Cl)c(-c3ccncc3)n2)cc1	0	56
CCOC(=O)N1CCC(NC(=O)C2CCCN(c3cc(=O)n(C)c(=O)n3C)C2)CC1 (centres undefined)	0	0
CCOc1ccccc1C(=O)N1CCC(Nc2cccnc2)C1 (centres undefined)	0	0
COc1ccc(/C=C(\C#N)c2[nH]nc(N)c2C#N)cc1Br	69	0
Cc1ccc2c(c1)N(c1cccc(Br)c1)C=C(C#N)S2(=O)=O	0	0
CNC(=O)c1ccc(Nc2nnc(-c3ccc(O)cc3)c3ccccc23)cc1	0	0
O=C(c1ccccc1)N1CCC(CCNS(=O)(=O)c2cccc(Cl)c2)CC1	50	0
COCC(=O)N1CCC(c2cnn(-c3ccccc3)c2)CC1	0	0
